Reference: publication PMC4336329 (PLoS ONE, 2015)
Hit rate of the full screen: of about 310,000 compounds, about 14,000 (4.5%) showed an effect of 50% or more. The effect is printed as a negative number. Many of the other results were omitted from the sample, so strong results are more common in it than they were.

These compounds were tested against human ether-à-go-go-related gene (hERG) potassium channel (human, UniProt Q12809) (assay: primary screen, population patch clamp on CHO cells stably expressing hERG; higher = less effect of the substance).
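Also: peak tail current of the secondary pulse compared with the same well before compound.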

Sequence of human ether-à-go-go-related gene (hERG) potassium channel (Q12809 whole entry, looked up): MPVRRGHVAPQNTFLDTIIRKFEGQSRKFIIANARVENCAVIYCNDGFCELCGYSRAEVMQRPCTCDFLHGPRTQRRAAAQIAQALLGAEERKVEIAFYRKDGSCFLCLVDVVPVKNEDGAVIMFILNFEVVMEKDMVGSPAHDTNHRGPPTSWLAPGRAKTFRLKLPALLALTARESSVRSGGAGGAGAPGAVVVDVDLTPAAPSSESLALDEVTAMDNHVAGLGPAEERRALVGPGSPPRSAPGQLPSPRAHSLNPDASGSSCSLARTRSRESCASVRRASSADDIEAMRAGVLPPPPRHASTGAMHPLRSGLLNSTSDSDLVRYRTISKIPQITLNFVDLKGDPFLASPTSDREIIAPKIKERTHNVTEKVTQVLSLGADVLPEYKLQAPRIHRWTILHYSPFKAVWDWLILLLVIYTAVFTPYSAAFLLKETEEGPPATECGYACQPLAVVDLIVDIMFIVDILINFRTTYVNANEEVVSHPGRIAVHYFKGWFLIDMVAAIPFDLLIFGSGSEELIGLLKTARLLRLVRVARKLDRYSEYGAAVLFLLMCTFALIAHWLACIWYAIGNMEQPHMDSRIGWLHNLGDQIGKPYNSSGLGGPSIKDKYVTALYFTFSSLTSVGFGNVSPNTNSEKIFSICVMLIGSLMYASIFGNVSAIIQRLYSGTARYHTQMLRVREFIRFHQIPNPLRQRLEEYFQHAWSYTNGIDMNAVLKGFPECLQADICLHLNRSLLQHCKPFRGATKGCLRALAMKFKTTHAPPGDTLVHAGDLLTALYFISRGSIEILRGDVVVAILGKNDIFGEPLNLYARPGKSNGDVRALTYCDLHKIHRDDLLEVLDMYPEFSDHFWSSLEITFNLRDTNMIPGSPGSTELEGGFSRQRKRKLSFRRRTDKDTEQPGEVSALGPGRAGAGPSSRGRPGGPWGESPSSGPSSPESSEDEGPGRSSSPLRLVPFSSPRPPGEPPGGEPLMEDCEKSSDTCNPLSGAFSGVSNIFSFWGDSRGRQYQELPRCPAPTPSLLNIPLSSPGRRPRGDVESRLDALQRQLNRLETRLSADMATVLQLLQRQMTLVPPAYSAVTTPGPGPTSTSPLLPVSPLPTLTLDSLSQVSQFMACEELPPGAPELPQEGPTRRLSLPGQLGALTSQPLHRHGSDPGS

Structure (SMILES)	hERG current change (%, negative = inhibition) at 10uM
Cc1ccc(C(=O)OCC(=O)Nc2ccc(F)c(Cl)c2)o1	17%
CCN(CC)C(=O)Oc1cc2c(-c3cc4cccc(OC)c4o3)cc(=O)oc2cc1C	9.85%
CC1(C)CC(CNCCC(c2ccc(F)cc2)c2ccco2)CCO1 (stereo not drawn)	-62.5%
CCOC(=O)N1CCN(C(=O)CSc2ccc(-c3ccncc3)nn2)CC1	-0.414%
CCOc1ccc(CN(C)CC(=O)Nc2cccc(C)c2)cc1OC	-77%
COc1ccc(C(=O)N/N=C/c2ccc(OC)c(CN3CCN(c4ccc(F)cc4)CC3)c2)cc1	-74.2%
Cc1cccc(-n2c(C)cc(/C=N/n3cnnc3)c2C)c1	-0.869%
Cc1cc2nc3n(c2cc1C)CC1CC(C(=O)NCc2cccc(C(F)(F)F)c2)N(C)C31 (stereo not drawn)	-66.7%
O=C(O)CCc1nn2c3ccccc3nc2n(Cc2ccccc2)c1=O	36.2%
Brc1ccccc1-c1nnc(COc2ncnc3ccccc23)o1	-8.52%
CN(CC(=O)Nc1ccc(S(=O)(=O)N2CCCC2)cc1)Cc1ccc(Cl)cc1Cl	10.8%
COc1ccccc1N1CCN(C(=O)c2ccc(Cn3c(=S)[nH]c4cc5c(cc4c3=O)OCO5)cc2)CC1	21.3%
Cc1ccc(C(=O)N2CCN(c3ccccc3)CC2)cc1S(=O)(=O)N1CCCC1	-31.2%
Cc1cc(C)nc(-n2nc(C)cc2NC(=O)CNC(C)c2ccccc2)n1 (stereo not drawn)	-62.2%
CC(NS(=O)(=O)c1ccc(F)cc1)C(=O)Nc1ccc2c(c1)OCCO2 (stereo not drawn)	13.2%
Brc1ccc(C2Nc3cccc4cccc(c34)N2)s1	7.9%
COc1ccc(CNC(=O)COC(=O)c2cc(-c3ccc(Cl)s3)nc3ccccc23)cc1	1.05%
C#CCOCCOCCOCCNc1nc(N2CCN(C(=O)[C@H]([C@@H](C)CC)n3cc(CCCC[NH3+])nn3)CC2)nc(N2CCN(C(=O)[C@H](CCCC[NH3+])n3cc(CC(C)O)nn3)CC2)n1.[Cl-] (stereo partly drawn)	14.3%
COc1ccc(/C=C2\SC(=S)N(CCC(=O)Nc3ccccn3)C2=O)cc1OC	26.2%
O=C(c1cc2ccccc2oc1=O)N1CCN(c2ncccn2)CC1	8.16%
O=C(CN1CCCCC1)Nc1ccc(NC(=O)c2ccc(Cl)cc2)cc1Cl	13.7%

Structure (SMILES)	hERG current change (%, negative = inhibition) at 10uM
O=C(CSc1nc2ccccc2c(=O)n1Cc1ccco1)NCc1ccccc1	-29.3%
CC(C)Cn1c(O)c2ccc(C(=O)N=NC(=O)c3cccnc3)cc2c1O	17%
COc1ccc(S(=O)(=O)N2CCCC(C(=O)NCc3ccco3)C2)cc1OC (stereo not drawn)	10.1%
O=C(Nc1nnc(C2CC2)s1)C1=NN(C2CCS(=O)(=O)C2)C(=O)CC1 (stereo not drawn)	0.219%
CCN1CCN(c2nc(-c3ccccc3)c3ccccc3n2)CC1	-71.2%
CN(C)C(CNC(=O)c1ccccc1C(F)(F)F)c1ccco1 (stereo not drawn)	7.83%
Cc1ccccc1NC(=O)CSc1nc(N)c(C#N)cc1C#N	0.675%
CCn1c(-c2ccc(N)cc2)nc2ccccc21	4.21%
COc1ccc(-c2[nH]ncc2Oc2ccccc2OC)c(O)c1	-11.3%
CC(=O)c1cc(CN2CCN(CCc3ccccc3)C(CCO)C2)cs1 (stereo not drawn)	-54.4%
Cc1cc(C)cc(NC(=O)CCCCCN2C(=O)[C@@H]3Cc4ccccc4CN3C2=O)c1	-51.9%
COc1cc(N=CC2=C(O)c3ccccc3C2=O)cc(OC)c1	8.36%
Clc1cccc(CN2CCc3c([nH]c4ccccc34)C2)c1	-31.9%
COc1ccc(-n2nnnc2SCc2nc3ccccc3s2)cc1	-5.94%
COc1ccccc1N1CCN(C(=O)CSc2nc(N)cc(=O)[nH]2)CC1	6.2%
CCOC(=O)c1c(NC(=S)Nc2ccc(OCC)cc2)sc2c1CCN(C)C2	-70.4%
C=CCn1c(SCC(=O)Nc2ccc(C(=O)OC(C)C)cc2)nnc1-c1cccs1	5.07%
Cc1ccc2nc(N3C(=O)C(O)=C(C(=O)c4ccco4)C3c3ccc(C)o3)sc2c1.O=C(O)C(=O)O (stereo not drawn)	1.65%
CCOC(=O)CNC(=O)c1sc(NC(=O)c2cccc(F)c2)nc1C	-0.522%
COc1ccc(-n2nc3c(c2NC(=O)c2ccc(Br)o2)CS(=O)(=O)C3)cc1	-16.4%
C#CCOCCOCCOCCNc1nc(N2CCN(C(=O)C(Cc3ccc(O)cc3)n3cc(C(N)C(C)CC)nn3)CC2)nc(N2CCN(C(=O)C(Cc3ccc(O)cc3)n3cc(C(N)C(C)CC)nn3)CC2)n1.Cl (stereo not drawn)	-13.3%

Structure (SMILES)	hERG current change (%, negative = inhibition) at 10uM
Cc1cc(C)cc(N(CCC#N)C(=O)CSc2n[nH]c(N)n2)c1	12.6%
CNC(=O)c1c[nH]n2c(=O)c(Cc3ccccc3F)c(C)nc12	16.9%
O=C(O)C(=O)O.OCCNCCCOc1ccc(Cl)cc1Br	-54.9%
CCOC(=O)c1cc2c(=O)n3ccccc3nc2n(C(C)C)c1=NC(=O)c1ccco1	-56.8%
CCOc1ccccc1N(C)C(=O)CCS(=O)(=O)c1ccc2c(c1)NC(=O)CO2	5.58%
CC(C(=O)NCC1CCCO1)n1cccc1C(=O)c1ccccc1 (stereo not drawn)	15.1%
COc1cc(CNCCN2CCOCC2)ccc1OCC(=O)NC(C)(C)C.Cl	6.17%
OC[C@@H]1CCCN1Cc1cn(-c2ccccc2)nc1-c1ccc2c(c1)OCO2	-24.2%
O=C1N=C(N2CCOCC2)S/C1=C\c1ccc(OS(=O)(=O)c2ccccc2)cc1	-49.8%
CCOc1cc(-c2noc(CCC(=O)Nc3cccnc3)n2)ccc1OC	10.4%
O=C(O)c1nc(-c2ccccc2)n(-c2ccccc2)n1	4.87%
Cc1nc2scc(C)n2c(=O)c1S(=O)(=O)NCC1CCN(Cc2ccc(F)cc2)CC1	-49.7%
COc1ccc(/C=N/N=C2\SC(CC(=O)O)C(=O)N2c2ccccc2)c(OC)c1 (stereo not drawn)	4.13%
CCn1cc(CN2CCN(Cc3cccc(OC)c3)C(CCO)C2)c(C)n1 (stereo not drawn)	-14.4%
CCCn1c2ccccc2c2cnn(CC(=O)NC3CCCCC3)c(=O)c21	2.23%
CCCCCn1c(N2CCN(Cc3ccccc3)CC2)nc2c1c(=O)[nH]c(=O)n2C	-74.8%
COc1ccc(CC(=O)NNc2ncnc3c2cnn3-c2ccc(C)cc2)cc1OC	10.5%
COc1ccccc1C1(O)CCN(CC(=O)Nc2nc(-c3ccccc3)cs2)CC1	-56.8%
O=C(NCc1ccco1)C1CCN(S(=O)(=O)N2CCOCC2)CC1	-13.1%
Br.O=C(CSc1nc2ccccc2c(=O)n1-c1ccccc1)c1cccc([N+](=O)[O-])c1	-7.38%
CC(=O)N1CCN(c2ccc(NC(=O)c3ccc(N4CCCC4)c([N+](=O)[O-])c3)cc2Cl)CC1	-12.4%

Structure (SMILES)	hERG current change (%, negative = inhibition) at 10uM
CCCCCC(C)NC(=O)c1cc(S(=O)(=O)N2CCCCC2)ccc1N1CCOCC1 (stereo not drawn)	-70.9%
NC(=O)CC(NC(=O)Cc1ccc(Cl)cc1)c1ccc(NC2CC3CCC2C3)c([N+](=O)[O-])c1 (stereo not drawn)	-3.01%
O=C(C1=C[C@@H](c2ccc(Br)cc2)C[C@@H](OCCCCO)O1)N1CCN(Cc2ccccc2)CC1	-91.7%
CCOC(=O)c1c(NC(=O)c2cccc(N3C(=O)CCC3=O)c2)sc2c1CCN(CC)C2.Cl	-31.5%
COc1ccc(CNc2ncc(-c3ccccc3)n2C)c(OC)c1OC.O=C(O)C(=O)O	-44.1%
COc1cc(C(C)=O)ccc1OCC(O)CN1CCN(c2ccccc2)CC1 (stereo not drawn)	-31.5%
CC(C)=CCC(C)(C)C1OCCN1C(=O)c1ccccc1 (stereo not drawn)	-18.7%
Cc1ccc(NC(=S)N(CCCN2CCCC2)Cc2cccn2Cc2ccc(Cl)cc2)cc1	-22.9%
O=c1[nH]c(N2CCN(c3ccccc3)CC2)nc2c1CCCC2	2.28%
Cc1nnc(SCC(=O)N2CCN(S(=O)(=O)c3ccc(Cl)cc3)CC2)n(N)c1=O	-19%
Cc1cc(C)n(-c2ccc(NC(=O)C3CCN(Cc4ccc(C)o4)CC3)cc2)n1	-16.6%
CCn1cc(C(=O)Nc2ncccc2O)c(=O)c2cc(F)c(N3CCN(C(=O)c4ccco4)CC3)cc21	1.98%
COc1ccc(-c2onc(C)c2-c2cnn(-c3ccccc3)c2)c(O)c1	3.71%
CN(C)CCSc1nc(-c2ccccc2)nc2c1CCCC2	-51.3%
Cc1ccc(-c2nnc3n2N=C(c2ccc(Br)cc2)CS3)cc1	-1.26%
Cc1ccccc1-c1nnc(SCC(=O)NCc2ccc3c(c2)OCO3)n1C	-8.1%
O=C(CCC(=O)OCC(=O)c1ccc(-c2ccccc2)cc1)Nc1cccc(Cl)c1	1.65%
O=C(NCCN1CCOCC1)c1ccccc1N1C(=O)[C@@H]2Cc3c([nH]c4ccccc34)C(c3ccccc3)N2C1=O (stereo partly drawn)	-20.4%
O=C(NC1CCN(C(=O)c2cccc([N+](=O)[O-])c2)CC1)c1ccccc1	-32.8%
COc1cc2c(c(OC)c1OC)-c1c(cc3c(c1OC)OCO3)[C@@H](OC(C)=O)[C@H](C)[C@H](C)C2	-66.8%
C(=N\Nc1nc(N2CCOCC2)nc(N2CCOCC2)n1)/c1ccco1	30.2%
